Source: PubChem (several laboratories)
Only some compounds are listed: those with a hit (about 28% of all), similar ones and a draw of the others.
DAT uptake mod: human DAT dopamine uptake with cocaine, either direction; Q01959; LLC-PK1 hDAT cells, [14C]-dopamine uptake with cocaine IC80; actives deviate in either direction; B-score at 10 µM; 1.3% of 110,000 active; AID 449768;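 active = Z score or B-score, a plate-position-corrected score, falls beyond the plate's 99.7% confidence bounds, in either direction; inactive = both scores lie inside the 99.7% bounds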;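 note: scored against the spread of the other compound wells on the same plate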
CYP2C19 inh: inhibitors of human CYP2C19 | CYP2C19 Supersomes, luciferin-H EGE luminescence, 30 min | inhibition, % at 5 µM | 21% of 96,000 active;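 active = CYP2C19 inhibition above a set limit at 5 µM in the primary screen, cut at about 50% in these data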;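 note: plate controls were negative control wells for no effect and 2.5 mM tranylcypromine positive control for full effect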
CYP2C9 inhib: inhibitors of human CYP2C9 | P11712 | CYP2C9 Supersomes, luciferin-H conversion, luminescence | inhibition, % at 5 µM | 20% of 96,000 active;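 active = blocking of liver enzyme CYP2C9 beyond about 50% at 5 µM, limit read from the data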
Target sequence (P11712 whole entry, looked up): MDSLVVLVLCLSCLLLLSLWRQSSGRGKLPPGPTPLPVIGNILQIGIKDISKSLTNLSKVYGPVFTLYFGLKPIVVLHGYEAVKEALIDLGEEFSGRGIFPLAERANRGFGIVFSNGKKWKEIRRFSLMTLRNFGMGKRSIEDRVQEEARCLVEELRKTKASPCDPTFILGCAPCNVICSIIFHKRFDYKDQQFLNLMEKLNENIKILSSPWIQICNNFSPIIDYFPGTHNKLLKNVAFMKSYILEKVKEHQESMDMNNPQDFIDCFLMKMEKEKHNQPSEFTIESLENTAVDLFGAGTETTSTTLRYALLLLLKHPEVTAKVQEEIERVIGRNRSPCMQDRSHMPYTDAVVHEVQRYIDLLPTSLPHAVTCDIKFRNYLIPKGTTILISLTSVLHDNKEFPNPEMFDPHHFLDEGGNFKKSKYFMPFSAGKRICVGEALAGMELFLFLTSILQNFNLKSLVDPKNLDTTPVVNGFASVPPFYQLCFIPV
D1 mod: allosterically modulates the human D1 dopamine receptor | P21728 | HEK293 D1, CRE-luciferase, dopamine EC30 potentiation; actives deviate in either direction | B-score at 10 µM | 5.9% of 58,000 active;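 active = luminescence count or its row- and column-corrected plate score outside the 99.7% band of the plate's sample wells, on either side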
CYP2C9 act: increases human cytochrome P450 2C9 activity. P11712. recombinant CYP2C9, luciferin-H conversion, luminescence; hits give high values; factor 1 = untreated enzyme, 0 = blocked. activation factor at 5 µM. 1.4% of 96,000 active. AID 1024;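 active = activation factor of 2 or more for CYP2C9 at a 5 µM dose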;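 note: 0 = sulfaphenazole-blocked wells and 1 = vehicle-only wells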
CYP2C19 act: increases human CYP2C19 enzyme activity. P33261. recombinant CYP2C19, luciferin-H EGE luminescence; hits give high values; 0 = fully inhibited enzyme, 1 = untreated enzyme. activation factor at 5 µM. 96,000 tested, under 10 active;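 active = activation factor of at least 2 at 5 µM in the primary screen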;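 note: 0 = wells with 2.5 mM tranylcypromine and 1 = vehicle-only wells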
D1 mod confirm: D1 receptor (human) allosteric modulation, confirmed. luminescence at 10 µM. HEK293 D1 CRE-luciferase, dopamine EC30 potentiation; hits give high values. AID 642. shares compounds with D1 mod. 88% of 2,200 active;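 active = luminescence in either of two replicates above the same-plate mean plus 3 SD of the low-dose dopamine control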
D1 no dopamine: activates D1 CRE-luciferase signal without dopamine present; 0.8% of 1,900 active; luminescence at 10 µM; shares compounds with D1 mod; HEK293 D1 CRE-luciferase, luminescence, no dopamine; hits give high values; AID 646; in the data active = luminescence above about 3900
Isoprot counter: alters isoproterenol CRE-luciferase response in HEK293 cells; 63% of 2,200 active; calls only at 10 µM; AID 647; HEK293 D1 CRE-luciferase, isoproterenol EC30 counter-screen; shares compounds with D1 mod;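 active = luminescence in either replicate above plate mean of wells with a partly effective reference agonist dose plus 3 SD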;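 note: isoproterenol raises cAMP through native beta-adrenoceptor Gs so signal bypasses D1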
An asterisk follows results filed as active.

Screening Cc1ccc(-n2nnc(-c3cccnc3Cl)n2)cc1 returned DAT uptake mod -0.017.
For CS(=O)(=O)N1CCN(Cc2ccc(C(F)(F)F)cc2)CC1 the results were DAT uptake mod -0.056, CYP2C19 inh 42, CYP2C9 inhib -42, CYP2C9 act 1.4 and CYP2C19 act 0.6.
`CC(C)Cc1nc(N2CCN(C(=O)c3ccco3)CC2)c(C#N)c2c1CCC2` gave DAT uptake mod 1.2, CYP2C19 inh 99*, CYP2C9 inhib 98*, D1 mod 7.5*, CYP2C9 act 0, CYP2C19 act 0, D1 mod confirm 12548*, D1 no dopamine 1660 and Isoprot counter active.
`O=C(CC(NS(=O)(=O)c1ccc(Cl)cc1)c1ccco1)N1CCc2ccccc21` (stereo unspecified) gave DAT uptake mod 0.58, CYP2C19 inh 12, CYP2C9 inhib -2, CYP2C9 act 1 and CYP2C19 act 0.9.
For O=C(NCc1ccc(N2CCCC2=O)cc1)NC1CCCCC1 the results were DAT uptake mod 0.42, CYP2C19 inh -6, CYP2C9 inhib -3, D1 mod -0.00053, CYP2C9 act 1 and CYP2C19 act 1.1.
For O=C1c2c(O)cc(O)cc2O[C@H](c2ccc(O)c(O)c2)[C@@H]1O the results were DAT uptake mod -0.56.
For Cc1cc(C)c2c3c(sc2n1)C(=O)N(Cc1ccccc1)CC(=O)N3 the results were DAT uptake mod 0.29, CYP2C19 inh 30, CYP2C9 inhib 10, CYP2C9 act 0.9 and CYP2C19 act 0.7.
Screening Clc1ccc(-n2nnnc2-c2ccccc2)cc1Cl returned DAT uptake mod 0.067, CYP2C19 inh 95*, CYP2C9 inhib 32, D1 mod 13*, CYP2C9 act 0.7, CYP2C19 act 0, D1 mod confirm 19112*, D1 no dopamine 1808 and Isoprot counter active.
For C=CCOc1nc(N2CCCC2)nc(N2CCCC2)n1 the results were DAT uptake mod 1.6, CYP2C19 inh 0, CYP2C9 inhib -1, D1 mod 24*, CYP2C9 act 1, CYP2C19 act 1, D1 mod confirm 26540*, D1 no dopamine 1648 and Isoprot counter active.
`CCc1nc(NCCCn2ccnc2)c2oc3ccccc3c2n1` gave DAT uptake mod 0.8, CYP2C19 inh 91*, CYP2C9 inhib 98*, D1 mod 5.5*, CYP2C9 act 0, CYP2C19 act 0.1, D1 mod confirm 13664* and Isoprot counter active.
Screening CCn1c(N2CCN(CC(=O)c3c(C)n(C)c4ccccc34)CC2)nc2c1c(=O)[nH]c(=O)n2C returned DAT uptake mod 0.44, CYP2C19 inh 39, CYP2C9 inhib 46, D1 mod 3.5*, CYP2C9 act 0.5, CYP2C19 act 0.6, D1 mod confirm 8636*, D1 no dopamine 1416 and Isoprot counter active.
Screening CCOC(=O)c1c(NC(=O)CSc2n[nH]c(N)n2)sc(CC)c1C returned DAT uptake mod -0.3, CYP2C19 inh 50, CYP2C9 inhib 76*, D1 mod 7.9*, CYP2C9 act 0.2, CYP2C19 act 0.5, D1 mod confirm 14984*, D1 no dopamine 1740 and Isoprot counter active.
`Cc1ccc2nc(N3CCN(S(=O)(=O)c4ccc(C)c(Cl)c4)CC3)c(C#N)cc2c1` gave DAT uptake mod -0.16, CYP2C19 inh 20, CYP2C9 inhib 42, CYP2C9 act 0.6 and CYP2C19 act 0.8.
For COc1ccc(OC)c(C2=Nn3c(nnc3C3CCCCC3)SC2)c1 the results were DAT uptake mod 0.11, CYP2C19 inh 94*, CYP2C9 inhib 78*, D1 mod 16*, CYP2C9 act 0.2, CYP2C19 act 0.1, D1 mod confirm 17128* and Isoprot counter active.
`COc1ccc(-c2cc3nc(C4CCN(C(=O)OC(C)(C)C)CC4)c(C(=O)O)cn3n2)cc1` gave DAT uptake mod 2.2, CYP2C19 inh -5, CYP2C9 inhib 75*, D1 mod 9.2*, CYP2C9 act 0.2, CYP2C19 act 1.1, D1 mod confirm 14492*, D1 no dopamine 1632 and Isoprot counter active.
CCOC(=O)c1c(NC(=O)CSc2nnnn2CC)sc(C)c1C was read as DAT uptake mod 0.022, CYP2C19 inh 14, CYP2C9 inhib 52*, D1 mod 3.9*, CYP2C9 act 0.5, CYP2C19 act 0.9, D1 mod confirm 13084*, D1 no dopamine 1736 and Isoprot counter active.
Screening Cc1cc(C(=O)NCc2cc(C(=O)O)oc2C)c(C)o1 returned DAT uptake mod -0.035, CYP2C19 inh -6, CYP2C9 inhib 1, D1 mod 0.47, CYP2C9 act 1 and CYP2C19 act 1.1.
CC1=CC(C)(C)N=C(NC#N)N1 was read as DAT uptake mod 0.091, CYP2C19 inh 6, CYP2C9 inhib -15, D1 mod 3.8*, CYP2C9 act 1.1, CYP2C19 act 0.9, D1 mod confirm 9044*, D1 no dopamine 1768 and Isoprot counter inactive.
Screening COC(=O)c1ccc(C(=O)OC)c(NC(=O)COC(=O)C23CC4CC(CC(O)(C4)C2)C3)c1 returned DAT uptake mod -1.1, CYP2C19 inh 13, CYP2C9 inhib 58*, D1 mod 3.1*, CYP2C9 act 0.4, CYP2C19 act 0.9, D1 mod confirm 5580*, D1 no dopamine 1192 and Isoprot counter inactive.
Screening Cn1c(=O)n(C)c2cc(S(=O)(=O)NCc3ccco3)ccc21 returned DAT uptake mod 0.47, CYP2C19 inh -2, CYP2C9 inhib -10, D1 mod 2.4*, CYP2C9 act 1.1, CYP2C19 act 1, D1 mod confirm 5820, D1 no dopamine 1724 and Isoprot counter inactive.
Screening CSc1nnc(-c2ccc(S(=O)(=O)N3CCOCC3)cc2)n1CC1CCCO1 (stereo unspecified) returned DAT uptake mod -0.028, CYP2C19 inh 16, CYP2C9 inhib 24, D1 mod 0.022, CYP2C9 act 0.8 and CYP2C19 act 0.8.
For C#CC[N+](C)(C)C(C#Cc1ccccc1)CC=C (stereo unspecified) the results were DAT uptake mod -0.52, CYP2C19 inh -8, CYP2C9 inhib 3, CYP2C9 act 1 and CYP2C19 act 1.1.
For N#CC(c1ccccc1)(c1ncc(C(F)(F)F)cc1Cl)N1CCOCC1 (stereo unspecified) the results were CYP2C19 inh 20, CYP2C9 inhib 1, CYP2C9 act 1 and CYP2C19 act 0.8.
`CCOC(=O)c1sc(NC(=O)CSc2nncs2)c(C(=O)OCC)c1C` gave DAT uptake mod -0.6, CYP2C19 inh 2, CYP2C9 inhib 10, D1 mod 4*, CYP2C9 act 0.9, CYP2C19 act 1, D1 mod confirm 6908*, D1 no dopamine 1576 and Isoprot counter inactive.
For COCCSc1nc2c(c(=O)[nH]c(=O)n2C)n1Cc1cccc(C)c1 the results were DAT uptake mod -1.3.
